Screens (PubChem BioAssay)
12-LOX inh: ALOX12 (human) lipoxygenase inhibition; P18054; purified 12hLO, xylenol orange hydroperoxide absorbance; Potency, µM (highest dose often 108 µM), for inactives: at the highest dose activity change, negative = inhibition, actives largely listed as inhibitors; actives 1.1% (n = 580,000); AID 1671190; note: % is set by controls: 0 for no effect and ±100 for the full control effect
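Hydroperoxide product was detected by ferrous iron/xylenol orange as the 573 to 405 nm absorbance ratio. Arachidonic acid at 40 uM (final) was turned over for 30 min at room temperature by 150 nM human 12hLO, pH 7.0 Hepes buffer, after 15 min compound preincubation.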
JMJD2A Tudor: blocks the human JMJD2A Tudor domain; O75164; AlphaScreen JMJD2A-Tudor / H3K4me3 peptide binding; Potency, µM (titrated, usually from 114 µM), inactives show at the top dose activity change, negative = inhibition, usual class: inhibitors; actives 4.4% (n = 390,000); AID 504339; note: % is set by controls: 0 for no effect and ±100 for the full control effect; nearly all actives have a fitted effect of over 50% in size
BAZ2B inh: BAZ2B (human) inhibition | actives 4.4% (n = 360,000) | Potency, µM (titrated, usually from 114 µM), inactives show top-dose activity change, negative = inhibition, usual class: inhibitors | AlphaScreen BAZ2B-H3K14Ac peptide displacement | Q9UIF8 | AID 504333; note: % is set by controls: 0 for no effect and ±100 for the full control effect; nearly all actives have a fitted effect of over 60% in size
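AlphaScreen luminescence quantifies BAZ2B engagement of H3K14Ac peptide; the protein and biotinylated peptide are both at 50 nM final, buffer PBS pH 7.4 with 0.01% Tween-20, all steps at room temperature.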
G9a block: blocks human histone lysine methyltransferase G9a; Potency, µM (series often up to 102 µM), for the others: top-dose activity, negative = inhibition, most hits filed as inhibitors; G9a H3K9 monomethylation, AlphaScreen, 2 h; actives 8.8% (n = 350,000); note: % is set by controls: 0 for no effect and ±100 for the full control effect; nearly all actives have a fitted effect of over 75% in size
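Compounds were preincubated with 20 nM G9a for 15 min, after which biotinylated H3K9 peptide (500 nM) and SAM (20 uM) started a 2 h room-temperature reaction. Monomethylated product was quantified by antibody-based AlphaScreen chemiluminescence.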
PLK1 PBD inh: inhibitors of human PLK1 polo-box domain binding. P53350. Potency, µM, inactives show max response, negative = inhibition, usual class: inhibitors. Plk1 PBD binding of FITC phosphopeptide, fluorescence polarization. AID 720504. actives 2.8% (n = 360,000); note: series mostly up to about 57 µM; % is set by controls: 0 for no effect and ±100 for the full control effect; nearly all actives have a fitted effect of over 65% in size
Target sequence (P53350 whole entry, looked up, the tested form may be a part): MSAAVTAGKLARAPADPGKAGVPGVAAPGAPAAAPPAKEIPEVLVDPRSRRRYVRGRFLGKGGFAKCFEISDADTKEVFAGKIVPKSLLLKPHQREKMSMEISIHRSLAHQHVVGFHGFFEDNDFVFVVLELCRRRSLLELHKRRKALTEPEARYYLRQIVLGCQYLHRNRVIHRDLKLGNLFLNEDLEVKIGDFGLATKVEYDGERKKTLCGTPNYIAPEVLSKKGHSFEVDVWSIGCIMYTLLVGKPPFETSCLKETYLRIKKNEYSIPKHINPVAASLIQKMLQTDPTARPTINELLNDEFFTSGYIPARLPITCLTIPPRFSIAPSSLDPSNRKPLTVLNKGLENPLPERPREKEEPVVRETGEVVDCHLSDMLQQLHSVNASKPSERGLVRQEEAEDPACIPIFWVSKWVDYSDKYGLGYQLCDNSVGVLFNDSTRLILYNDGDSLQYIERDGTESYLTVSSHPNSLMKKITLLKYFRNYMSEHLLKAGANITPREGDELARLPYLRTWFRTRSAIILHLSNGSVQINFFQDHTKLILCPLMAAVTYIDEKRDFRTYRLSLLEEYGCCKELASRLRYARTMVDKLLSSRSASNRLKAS
HP1b binding inh: inhibitors of HP1-beta chromodomain binding to methylated histone tails; P83916; AlphaScreen HP1-beta / biotin-H3K9me3 peptide binding; Potency, µM (top dose mostly 114 µM), inactives show at the top dose activity change, negative = inhibition, most hits filed as inhibitors; actives 0.56% (n = 390,000); note: nearly all actives have a fitted effect of over 70% in size
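Compound inhibition of the preformed complex between 50 nM HP1-beta and 50 nM biotinylated H3K9me3 peptide was read by AlphaScreen. Buffer was PBS pH 7.4 with 0.01% Tween-20. Incubations ran 30 min at room temperature, with 10 ug/mL donor/acceptor beads.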
Active calls of the source: *; i = inactive; ? = inconclusive; · = not tested or not shown; ! = repeats disagree; [ ] = another dose, or the depositor's remark. The list is not random: actives were taken first. Their share in the collection is about 9%. Calls come from the whole dose curve; as a rule, active = well fitted curve in the direction sought with a large enough effect; inconclusive = small, poorly fitted or top-dose-only effect, or another doubt; inactive = no such curve, though single readings can be large; an effect the other way counts as inactive or inconclusive. Potency is the fitted concentration of half-maximal effect.

SMILES	12-LOX inh	JMJD2A Tudor	BAZ2B inh	G9a block	PLK1 PBD inh	HP1b binding inh
CC(=O)OC(C[N+]1(C)CCCCCC1)c1ccccc1 (stereo not drawn)	?	-6%	2%	-12%	-3%	23%
Cc1ccc2[nH]c(C(=O)NCc3ccco3)cc2c1	-9%	·	·	·	·	·
CCc1ccc2nc(N3C(=O)C(O)=C(C(=O)c4ccco4)C3c3cccs3)sc2c1 (stereo not drawn)	·	?	50µM*	?	17µM*	?
CCN1C(c2ccccc2)=C(c2ccccc2)S/C1=C\C=C1/SC(=S)N(C)C1=O	6%	7.9µM*	·	·	-20%	8.9µM*
NC(=S)N/N=C/c1ccc(/C=N/NC(N)=S)cc1	-7%	-4%	2%	·	-1%	67%
COc1ccc(Nc2nc(C(=O)NCc3ccco3)cs2)cc1	?	?	79µM*	?	-7%	-10%
CCCCC1=CC2=CC(=O)C(C)(OC(=O)CC)C(=O)C2=CO1 (stereo not drawn)	35µM*	?	·	·	?	?
CCn1c(SCc2cccc(C(F)(F)F)c2)nnc1-c1ccco1	50µM*	-6%	5%	?	?	13%
S=c1[nH]nc(C2COc3ccccc3O2)o1 (stereo not drawn)	248%	-22%	8%	32µM*	?	17%
Cn1nnnc1SCC(=O)NC(C)(C)C	0%	-7%	-1%	2%	-2%	16%
O=C(NC(NC(=S)Nc1ccccc1Cl)C(Cl)(Cl)Cl)c1cccc(Cl)c1 (stereo not drawn)	?	-26%	-29%	-22%	?	-24%
COc1cc(N=Nc2cccc(S(N)(=O)=O)c2)c2ccccc2c1N	6.3µM*	13µM*	13µM*	13µM*	-5%	28µM*
CCC1(CC)NC(=O)N(CC(=O)N2N=C(c3ccc(Cl)cc3)CC2c2ccco2)C1=O (stereo not drawn)	?	?	?	56µM*	-11%	-15%
CCc1nnc(NS(=O)(=O)c2ccc(N=Cc3c(C)[nH]n(-c4ccc(C)c(C)c4)c3=O)cc2)s1	-11%	-31%	50µM*	-49%	?	-8%
Cc1cc(S(=O)(=O)Nc2cc3c(cc2Cl)n(C)c(=O)c(=O)n3C)ccc1F	?	-20%	-13%	-7%[59 µM]	·	0%
Cc1ccc(C)c(NC(=O)CCN2CCc3ccccc3C2)c1	-2%	-15%	-39%	50µM*	-1%	29%
Cc1cc2c(c(=O)o1)C(c1ccc([N+](=O)[O-])o1)C(C#N)=C(N)O2 (stereo not drawn)	?	-30%	?	?	-12%	13%
CCCNC(=O)c1ccccc1SCc1c(C)noc1C	0%	1%	79µM*	25µM*	-3%	53%
Cc1ccc(C2C(C(=O)c3sc(C)nc3C)=C(O)C(=O)N2CCN2CCOCC2)o1 (stereo not drawn)	?	?	-33%	35µM*	-3%	4%
O=C(CSc1ncnc2sccc12)Nc1ccc(S(=O)(=O)N2CCOCC2)cc1	-10%	-3%	9%	45µM*	0%	15%
Cc1nnc(NS(=O)(=O)c2ccc(N=Nc3ccc(N)nc3N)cc2)s1	-28%	50µM*	·	·	-10%	?
Cc1ccc(S(=O)(=O)N2CCOCC2)cc1NC(=O)COC(=O)c1ccc(Br)cc1	-9%	-3%	·	·	-4%	22%
CC(=O)NC1(C)CCN(Cc2cccc(Oc3ccccc3)c2)CC1	16µM*	·	·	·	·	·
S=c1[nH]cc2cnccn12	8.9µM*	·	·	·	?	·
Cc1ccc(C(=O)N2CCCC(Nc3ccc(C(C)C)cc3)C2)cn1 (stereo not drawn)	-22%	-17%	-19%	40µM*	-12%	47%
SMILES	12-LOX inh	JMJD2A Tudor	BAZ2B inh	G9a block	PLK1 PBD inh	HP1b binding inh
O=C(NNS(=O)(=O)c1ccccc1F)c1cccc(S(=O)(=O)N2CCOCC2)c1	-22%	11µM*	-5%	?	-18%	3%
CC(C)(C)NC(=O)c1ccc2c(c1)C1C3CCC(C3)C1C(c1ccccc1)N2 (stereo not drawn)	-3%	-7%	-32%	-18%[59 µM]	-5%	-5%
COCCCN(CC(=O)Nc1ccc(N2CCOCC2)cc1)S(=O)(=O)c1ccc(C)cc1	-11%	-13%	-22%	-41%	2%	22%
O=C(/C=C/c1ccco1)Nc1cccc(C(=O)Nc2ccccc2C(=O)O)c1	-45%	79µM*	?	·	21µM*	-18%
Cc1ccc(NC(=S)NC(=O)c2sc3ccccc3c2Cl)c(C(=O)O)c1	·	·	50µM*	45µM*	·	·
Cc1ccc(C(c2nnnn2CC2CCCO2)N2CCN(C(=O)c3ccco3)CC2)cc1 (stereo not drawn)	37%	-4%	-35%	76%[59 µM]	-1%	41%
Cc1nn2c3c(cnc2c1-c1ccccc1)C(=O)CCC3	-16%	-5%	8%	16%[59 µM]	-1%	56%
C=C1CCC[C@]2(C)C[C@H]3OC(=O)C(CNC(C)CCCC(C)C)[C@H]3CC12 (stereo partly drawn)	?	-9%	-14%	-4%	-9%	0%
CN1CCN(c2nc(-c3cccnc3)nc3ccccc23)CC1	2%	-3%	·	-13%[59 µM]	1%	8%
O=S(=O)(Nc1ccc(Nc2ccccc2)cc1)c1ccc(F)cc1	28%	?	·	·	-8%	?
Oc1cc2c(cc1CN1CCN(c3ncccn3)CC1)OCO2	?	?	-30%	4µM*	-29%	13%
O=C(c1ccoc1)N1CCCC(CO)(CCCc2ccccc2)C1 (stereo not drawn)	·	-10%	0%	-8%	-5%	6%
CC(=O)c1cc(-c2ccc(F)cc2)n(CCC(=O)Nc2nc3c(C)cccc3s2)c1C	-24%	-5%	0%	3%[59 µM]	·	26%
Cc1ccc(NC(=O)CCc2c(C)nn(-c3ccc(N4CCOCC4)nn3)c2C)cc1C	-18%	?	-19%[57.1 µM]	-7%	27µM*	11%
O=C1C(C2=NC(C(=O)O)C3C(=O)N(c4ccc(Cl)cc4)C(=O)C23)=C(O)c2ccccc21 (stereo not drawn)	4%	?	6%	·	-5%	30%
CCCNc1nc(-c2ccc(Cl)cc2Cl)cs1	-10%	·	·	·	·	·
COc1ccc(/C=N/NC(=O)c2ccc(N(C)S(=O)(=O)c3ccccc3)cc2)cc1OC	31%	-13%	6%	22%[59 µM]	-10%	12%[57 µM]
CCCCN(C)C(=S)Nc1ccc2nc(N3CCN(CC)CC3)cc(C)c2c1	6%	-7%[11.4 µM]	-29%	45µM*	-12%	14%
COc1ccccc1C(=O)COC(=O)CNC(=O)c1ccc(Br)o1	7%	-14%	1%	50µM*	-4%	50%
COc1ccccc1-n1c(-c2cccnc2)n[nH]c1=S	?	4.5µM*	12%	3.2µM*	-12%	16%
